This is part of a sample that, as a whole, favours compounds with a hit. Of some 83,000 tested, about 20% had one in any assay.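 Method: cells in 96-well plates; compound added at one concentration; 48 h incubation; percent growth measured; values under 10 scored active.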 Calls of active or inactive are those of the source.
Experiments:
Test in all cases: NCI-60 one-dose screen, 48 h (100 = growth as untreated, 0 = no growth, -100 = all killed)
Settings in all cases: 10 µM unless noted
NCI-H23 lung = tested on: NCI-H23 lung
NCI-H226 lung = tested on: NCI-H226 lung
HOP-62 NSCLC = tested on: HOP-62 NSCLC
NCI-H460 lung = tested on: NCI-H460 lung
HOP-92 NSCLC = tested on: HOP-92 NSCLC
NCI-H522 lung = tested on: NCI-H522 lung
A549/ATCC NSCLC = tested on: A549/ATCC NSCLC
786-0 renal = tested on: 786-0 renal
COLO 205 colon = tested on: COLO 205 colon

Measured: growth

O=C(NCCO)Nc1ccc(-c2nc(N3CCOCC3)c3cccn3n2)cc1
inactive: NCI-H23 lung 18.2% | NCI-H522 lung 10.1%
active: NCI-H226 lung 6.97% | HOP-62 NSCLC -0.0166% | NCI-H460 lung 8.21% | HOP-92 NSCLC -21.4% | A549/ATCC NSCLC 2.7% | 786-0 renal -5.56% | COLO 205 colon -7.82%

O=C(Nc1ccc(Nc2ncnc3sc4c(c23)CCOC4)cc1)Nc1ccc(Cl)c(C(F)(F)F)c1
inactive: NCI-H23 lung 86% | NCI-H226 lung 103% | HOP-62 NSCLC 116% | NCI-H460 lung 99.7% | HOP-92 NSCLC 89% | NCI-H522 lung 66.5% | A549/ATCC NSCLC 99.3% | 786-0 renal 107% | COLO 205 colon 104%

N#Cc1c(-c2ccc(C(F)(F)F)cc2)cc(NCC2CCS(=O)(=O)CC2)n2c1nc1ccccc12
inactive: NCI-H23 lung 88.8% | NCI-H226 lung 93.7% | HOP-62 NSCLC 86.4% | NCI-H460 lung 96.8% | HOP-92 NSCLC 80.9% | NCI-H522 lung 64.5% | A549/ATCC NSCLC 77% | 786-0 renal 84.6% | COLO 205 colon 96.6%

c1cc(OCCN2CCCCC2)cc(-c2n[nH]c3ccc(-c4ncn[nH]4)cc23)c1
inactive: NCI-H23 lung 43.8% | NCI-H226 lung 61.6% | HOP-62 NSCLC 60.6% | NCI-H460 lung 66% | HOP-92 NSCLC 44.8% | NCI-H522 lung 36.8% | A549/ATCC NSCLC 63.8% | 786-0 renal 79.9%
active: COLO 205 colon 6.03%

O=C(CNc1nc(-c2ccc(Cl)cc2)cs1)Nc1ccc(-c2nc3ccccc3s2)cc1
inactive: NCI-H23 lung 87.6% | NCI-H226 lung 80.3% | HOP-62 NSCLC 106% | NCI-H460 lung 91.3% | HOP-92 NSCLC 92.9% | NCI-H522 lung 93.1% | A549/ATCC NSCLC 99% | 786-0 renal 109% | COLO 205 colon 93.8%

O=C1C=CC2(NN=C(c3ccccc3)N2c2cccc(Cl)c2)C(Cl)=C1 (configuration not stated)
inactive: NCI-H23 lung 85.9% | NCI-H226 lung 86.5% | HOP-62 NSCLC 63.8% | NCI-H460 lung 91.8% | HOP-92 NSCLC 84.5% | NCI-H522 lung 36.6% | A549/ATCC NSCLC 80.1% | 786-0 renal 98% | COLO 205 colon 103%

CCCNC(=O)c1cn2ncnc(Nc3cc(C(=O)NC4CC4)ccc3C)c2c1C
inactive: NCI-H23 lung 24.6% | NCI-H226 lung 42.1% | HOP-62 NSCLC 81.1% | NCI-H460 lung 66.8% | HOP-92 NSCLC 74.6% | NCI-H522 lung 79.1% | A549/ATCC NSCLC 63.3% | 786-0 renal 99% | COLO 205 colon 88.9%

Nc1ncnc2c1ccn2-c1cccc(NC(=O)c2ccc(N3CCOCC3)c(C(F)(F)F)c2)c1
inactive: NCI-H23 lung 49.8% | NCI-H226 lung 60% | HOP-62 NSCLC 71.3% | NCI-H460 lung 28.8% | HOP-92 NSCLC 20.5% | NCI-H522 lung 18.7% | A549/ATCC NSCLC 28.1% | 786-0 renal 86.4% | COLO 205 colon 49%
